Values without a mark were called inactive. The source made the active and inactive calls. No stated cut-off is given here; in the data, active means inhibition above about 36%; inactive means the rest.
Each molecule was assayed on transactivating tegument protein VP16 (Human herpesvirus 1) (assay: VP16 transactivation reporter inhibitors, counter-screen for SRC2 inhibitor project, cell-based, luminescence, single concentration (AID 652007)). Settings: cell-based VP16 transactivation luciferase reporter, at 8.9 µM, hits give high values.

Compound | inhibition
C=CCc1c(C)nc(SC(C)C)[nH]c1=O | 0.2%
O=C(NCCc1ccccc1)c1ccc2c(c1)OCO2 | -13.4%
CCCCC(NC(=O)CCc1c(C)c2cc3c4c(oc3c(C)c2oc1=O)CCCC4)C(=O)O (stereo not given) | 31.6%
O=[N+]([O-])c1ccc(Sc2nnnn2-c2ccccc2)nc1 | 12.5%
Cc1ccc(-c2nc(-c3ccccn3)no2)cc1Cl | 11.8%
CC(C)(c1ccc(O)cc1)c1ccc(O)c(C(=O)O)c1 | -8.08%
Cc1cc(N2CCOCC2)c2c(N)cc(C)c(C)c2n1 | -7.44%
CC(NC(=O)CCc1nnc(-c2ccc(-c3ccccc3)cc2)o1)c1nccs1 (stereo not given) | 17%
Cn1nnnc1Sc1ncnc2scc(-c3cccc(F)c3)c12 | 7.55%
COc1ccc2c(c1)CCCN2C(=O)C1CCCN(S(=O)(=O)c2ccc(C(C)(C)C)cc2)C1 (stereo not given) | -3.95%
COc1ccc2c(n1)Sc1nc3ccccc3nc1N2 | -80.4%
Oc1cccc(C(Nc2nccs2)c2ccc3cccnc3c2O)c1 (stereo not given) | -15.2%
Cc1cccc(Nc2nc(NCc3ccco3)c3ccccc3n2)c1 | 25.1%
NS(=O)(=O)c1ccc(NC(=O)COc2ccc(C(=O)c3ccc(F)cc3)cc2)cc1 | -1.97%
CC(C)Cc1nnc(NC(=O)CCC(=O)N2CCN(Cc3ccccc3)CC2)s1 | 8.01%
CCN(CC)S(=O)(=O)c1ccc(NC(=O)Nc2cccc(C(F)(F)F)c2)cc1 | -13.1%
NNC(=O)COc1ccc(-c2nccc(-c3ccc(F)cc3)n2)cc1 | -14.6%
O=S(=O)(c1ccc(Cl)cc1)c1snnc1-c1ccccc1 | 31.6%
COc1cccc(/C=N/NC(=O)c2cc(-c3ccccn3)nc3ccccc23)c1O | 9.38%
CCNC(=O)COc1ccc(/C=C2\COc3ccccc3C2=O)cc1OC | 3.8%

Compound | inhibition
NC(=O)C1CCN(CCS(=O)(=O)c2ccc(Cl)cc2)CC1 | -1.09%
COc1ccc(OC)c(S(=O)(=O)Nc2ccc3c(c2)OCCO3)c1 | -22.5%
COc1ccc2ccc(O)c(CN3CCN(S(=O)(=O)c4cccc(C(F)(F)F)c4)CC3)c2c1 | 6.66%
Brc1cccc(-c2cnc3n2CCCCC3)c1 | 12.6%
O=C(Cn1cnc2ccccc21)N/N=C/C(Br)=C/c1ccccc1 | -14%
Cc1sc2ncnc(N3CCC(C(=O)Nc4ccc(S(N)(=O)=O)cc4)CC3)c2c1C | -3.11%
CCOc1ccc(-c2cc(CCCC(=O)Nc3cc(OC)ccc3OC)no2)cc1 | 47.9% (active)
Cc1c(CCC(=O)NCCCC(=O)O)c(=O)oc2cc3oc4c(c3cc12)CCCC4 | 47.5% (active)
Cc1ccc2cc(CN(Cc3ccco3)S(=O)(=O)c3c(C)ccc4nsnc34)c(=O)[nH]c2c1 | 26.5%
O=C(Nc1nc2cc3c(cc2s1)OCCO3)c1ccco1 | 24.9%
O=C(Cc1coc2cc3c(cc12)CCC3)OCC(=O)N1CCCC1=O | 16.3%
COc1ccc(NC(=O)Cc2nnc(SCC(=O)Nc3ccc(F)cc3)n2C)cc1 | -17.1%
COc1ccc(C(=O)NC2CC3CCCC(C2)N3CC(C)C)cc1 (stereo not given) | 2.31%
CC(C)(C)n1nc(Cc2cccc3ccccc23)c2c(N)ncnc21 | 2.66%
Cc1nnc(SCc2nc3sc(C(=O)O)c(C)c3c(=O)[nH]2)s1 | 21.2%
O=c1[nH]nc(Sc2ncnc3sccc23)n1CCc1ccccc1 | 14.9%
Oc1cccc2c(NC(=S)Nc3ccc(SC(F)F)cc3)cccc12 | -23.5%
COC(=O)COc1ccc(S(=O)(=O)Nc2ccc3c(c2)OCCO3)cc1C | -11.5%
O=C(CN1C(=O)NC2(CCCCC2)C1=O)Oc1ccc2c(C(F)(F)F)cc(=O)oc2c1 | -11.6%
CCCCc1ccc(N/C(N)=N/c2nc(C)cc(C)n2)cc1 | 30.2%
